Inconclusive results are not listed. Entries that show only a call come without a potency. Activity calls are given as the source filed them. Calls come from the whole dose curve; as a rule, active = well fitted inhibition curve with a large enough effect; inconclusive = small, poorly fitted or top-dose-only effect; inactive = flat fitted curve, though single readings scatter.
Each molecule was assayed on Zika virus NS2B-NS3 protease (assay: Primary screen GU AMC qHTS for Zika virus inhibitors (AID 1347154; note: nearly all actives have a fitted effect of over 70% in size)). Details: Zika NS2B-NS3 unlinked protease, AMC fluorogenic substrate; series mostly up to 54.1 µM.
Outline: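 Unlinked Zika NS2B hydrophilic domain/NS3 protease domain noncovalent complex (25 nM final) in 10 mM Tris-HCl pH 8.0, 0.01% Tween 20, with AMC peptide substrate. Fluorescence (ex 340, em 450 nm) change over 15 min, room temperature; percent inhibition fitted to 4-parameter Hill equation.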
Potency is the fitted concentration of half-maximal effect.

SMILES	Potency
COc1cc(C(=O)NC2CCCNC2)cc(OC)c1OC (centres undefined)	inactive
CCCCCC[C@@H](CCC)C(=O)O	inactive
O=C(O)[C@@H](O)[C@H](O)[C@H](O)[C@@H](O)C(=O)O	inactive
COC(=O)c1c(Cl)c(Cl)c(C(=O)OC)c(Cl)c1Cl	inactive
CCCCN(CCN(CCCC)C(=O)N1CCOCC1)C(=O)N1CCOCC1	inactive
CCC(=O)Oc1ccc2c(c1)CC[C@@H]1[C@@H]2CC[C@@]2(C)[C@H]1C[C@@H](OC(=O)CC)[C@@H]2OC(=O)CC	inactive
CC(C)(c1ccc(O)cc1)c1ccc(O)cc1	inactive
Nc1ccc(C(=O)N2CC3CC(CN(Cc4ccccc4)C3)C2)cc1	inactive
CC(C)(C)C(=O)OCOC(=O)C1N2C(=O)CC2S(=O)(=O)C1(C)C (centres undefined)	inactive
COC(=O)c1cc(Cl)ccc1OC	inactive
CCCCC(CC)COC(=O)c1ccccc1C(=O)O (centres undefined)	inactive
CCOC(=O)C(O)c1ccccc1 (centres undefined)	inactive
Cc1ccccc1C(=O)N1CC/C(=N\OS(=O)(=O)O)c2ccc(Cl)cc21	inactive
CCS(=O)(=O)c1ccc(OC)c(C(=O)OC)c1	inactive
COc1ccc2cc(C=O)ccc2c1	31.6 µM (active)
CN=C(N)NC(=O)Nc1c(C)cccc1C	inactive
C1N2CN3CN1CN(C2)C3	inactive
C=CCNc1nc(NCC=C)nc(N2CCN(C(c3ccc(F)cc3)c3ccc(F)cc3)CC2)n1	inactive
C[C@H]1C[C@@H]2[C@H]([C@@H](O)C[C@@]3(C)[C@H]2CC[C@]3(O)C(=O)CO)[C@@]2(C)C=CC(=O)C=C12	inactive
CCCCOC(=O)CCCCCCCCC(=O)OCCCC	inactive

SMILES	Potency
O=S(=O)(O)c1ccc2nc(-c3ccccc3)[nH]c2c1	inactive
CC(NCCC(c1ccccc1)c1ccccc1)c1ccccc1 (centres undefined)	inactive
CCOC(=O)C(=O)CCCCCCl	inactive
C#CC(C)(CC)OC(=O)c1ccccc1C(=O)O (centres undefined)	inactive
O=C(O)Cn1c(=O)n(Cc2ccc(Br)cc2F)c(=O)c2ccc(Cl)cc21	inactive
CC(CCc1ccc2c(c1)OCO2)NN (centres undefined)	inactive
CC(=O)OCC[N+](C)(C)C	inactive
Cc1ncc(CO)c(CO)c1O	inactive
Cc1cc(C(C)(C)C)c(O)c(C(C)(C)C)c1	inactive
CC(C)CCCC(C)NCCC(C)C (centres undefined)	inactive
Cc1cc(=O)oc2cc(O[C@@H]3SC[C@@H](O)[C@H](O)[C@H]3O)ccc12	inactive
CC(=O)Nc1ccc(S(=O)(=O)Nc2cc(C)on2)cc1	inactive
Cc1ccc2c(Cl)cc(Cl)c(O)c2n1	inactive
CC(=O)[C@@]1(O)CC[C@H]2[C@@H]3C[C@H](C)C4=CC(=O)CC[C@]4(C)[C@H]3CC[C@@]21C	inactive
CN1CCC(Nc2ncc3ncnc(Nc4ccc(F)c(Cl)c4)c3n2)CC1	inactive
Cc1[nH]cnc1-c1ccc(Cl)cc1	inactive
O=[N+]([O-])c1ccc(O)c2ncccc12	inactive
CC(=O)c1ccc(O)c(C(N)=O)c1	inactive
CC(NN)c1ccccc1 (centres undefined)	inactive

Source: PubChem BioAssay (NCATS)
